Consider 40 molecules from PubChem BioAssay (Tox21).

Inconclusive results are not listed. Calls of active or inactive are those of the source. The call rests on the fitted dose curve.

A short description of this assay: qHTS assay for small molecule disruptors of the mitochondrial membrane potential - cell viability (AID 720634).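 Further: human HepG2 liver cancer cells; nearly all actives have a fitted effect of over 20% in size.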 The note with it: HepG2 viability, ATP luminescence (CellTiter-Glo), 1 h; series mostly up to 83.2 µM. From the text: U.S. Tox21 Program National Center for Advancing Translational Sciences [NCATS] NIH Chemical Genomics Center [NCGC] U.S. Environmental Protection Agency [EPA] National Institutes of Environmental Health Sciences [NIEHS] National Toxicology Program [NTP] U.S. Food and Drug Administration [FDA] Tox21 Assay Overview: Mitochondrial membrane potential (MMP), one of the parameters for mitochondrial function, is generated by mitochondrial electron transport chain that creates an electrochemical gradient by a series of redox reactions. This gradient drives the synthesis of ATP, a crucial molecule for various cellular processes. Measuring MMP in living cells is commonly used to assess the effect of chemicals on mitochondrial function; decreases in MMP can be detected using lipophilic cationic fluorescent dyes. […] The dye accumulates in the mitochondria of healthy cells as aggregates, with red fluorescence. The mitochondrial potential decreases and the dye could not accumulate in the mitochondria and remains in the cytoplasm in monomers, with green fluorescence. In addition to the mitochondrial potential assay, these cells were also used to test the cytotoxicity by determining the cell viability in the culture based on the quantitation of ATP present. The cytotoxicity was measured in the same assay well of MMP assay.
Tox21 Assay Protocol Summary: 2,000 HepG2 cells in 5 uL/well were dispensed into black, clear-bottom 1536-well plates using a Multidrop Combi (Thermo Scientific) dispenser. The assay plates were incubated for an overnight at 37 C to allow cells to attach to the wells, followed by the transfer of 23 nL compound or DMSO vehicle by a pin tool (Kalypsys). The plates were incubated for 1 hr at 37 C and 5% CO2, followed by the addition of 5 uL of 2X m-MPI dye into each well using Flying Reagent Dispenser (Aurora Discovery) and then CellTiter-Glo reagent was added at 4 uL/well and incubated 30 min at room temperature. Then luminescence intensity was quantified on a ViewLux CCD-based plate reader.
On to `CC(C(=O)O)c1cccc(Oc2ccccc2)c1` (stereo not given), for which the outcome was inactive.

In the case of `CCOc1ccccc1OCC`, the result was inactive. Then `CC(=O)N1C[C@H](O)C[C@H]1C(=O)O`, with “inactive”; and `CN1C(C)(C)CC(O)CC1(C)C`, with “inactive”.

In the case of `O=[N+]([O-])c1ccc(/C=N\O)o1`, the molecule was called inactive.

With `COc1ccccc1OCC1CNC(=O)O1` (stereo not given), the molecule was classed as inactive. Then `Cc1ccc(C(=O)c2ccc(CC(=O)O)n2C)cc1`, with “inactive”; and `C[C@@H]1CCC[C@H](C)N1`, with “inactive”; and `CC1=NN(c2cc(S(=O)(=O)O)ccc2Cl)C(=O)C1N=Nc1ccccc1` (stereo not given), with “inactive”. The entry for `CC1=NS(=O)(=O)c2cc(Cl)ccc2N1` is “inactive”. With `CCOCC(C)O` (stereo not given), the call was inactive. The entry for `CNCCO` is “inactive”.

As to `COC(=O)C1=C(C)NC(C)=C(C(=O)OC(C)C)C1c1cccc2nonc12` (stereo not given), the outcome was inactive. The entry for `CCCCOCCOC(=O)COc1cc(Cl)c(Cl)cc1Cl` is “inactive”; for `CCO[Si](OCC)(OCC)c1ccccc1` it is “inactive”. The entry for `O=C1CCCCCCCCCCCCCCO1` is “inactive”. The entry for `CCCCCCCCCCOc1cc2c(=O)c(C(=O)OCC)c[nH]c2cc1OCC` is “inactive”.

`COc1cc(-c2ccc(=O)[nH]n2)ccc1OC(F)F`: the outcome was inactive.

For the molecule `CC(=O)C1CCCCC1=O` (stereo not given), the call was inactive. Then `[K+]`, with “inactive”.

As to `O=CN(CCO)CCO`, the result was inactive. With `CC(=O)c1ccccc1[N+](=O)[O-]`, the molecule was classed as inactive.

On to `CC(N)C12CC3CC(CC(C3)C1)C2` (stereo not given), for which the call was inactive.

With `CCCc1nn(C)c2c(=O)[nH]c(-c3cc(S(=O)(=O)N4CCN(C)CC4)ccc3OCC)nc12`, the result was inactive. The entry for `CC12CCC(C(=O)C1=O)C2(C)C` (stereo not given) is “inactive”; for `CCOC(=O)COC(=O)c1ccccc1C(=O)OCC` it is “inactive”. For `[Ca+2]`, the outcome was inactive. Then `COc1cccc(OC)c1C(=O)N[C@@H]1C(=O)N2[C@@H]1SC(C)(C)[C@@H]2C(=O)O`, with “inactive”; and `CC(C)(C)c1ccc(-c2ccc(C(C)(C)C)cc2)cc1`, with “inactive”; and `Cc1ccnc(NS(=O)(=O)c2ccc(N)cc2)n1`, with “inactive”.

Turning to `O=C(O)CNC(=O)c1ccccc1`, the result was inactive. `NS(=O)(=O)Cc1noc2ccccc12`: the molecule was called inactive.

For the molecule `CCCn1cc[n+](C)c1C`, the outcome was inactive. In the case of `CC(=O)O[C@@]12CO[C@@H]1C[C@H](O)[C@@]1(C)C(=O)[C@H](O)C3=C(C)[C@@H](OC(=O)[C@H](O)[C@@H](NC(=O)OC(C)(C)C)c4ccccc4)C[C@@](O)([C@@H](OC(=O)c4ccccc4)[C@H]21)C3(C)C`, the molecule was classed as inactive.

For `C[N+](C)(CCOc1ccccc1)Cc1cccs1`, the outcome was inactive. For `CN1[C@@H]2CC[C@H]1CC(OC(=O)C(O)c1ccccc1)C2` (stereo not given in full), the result was inactive. As to `CCCCCCCCCCCCCCCCCCO`, the molecule was called inactive.

For `CN(C)CCN(C)CCN(C)C`, the result was inactive. `CN1CCC(=C2c3ccccc3CCc3cccnc32)CC1`: the molecule was called inactive. Then `CN(C)C(=O)Oc1ccc[n+](C)c1`, with “inactive”.
